# Publication PMC13494018
# A number with no mark means an inactive call. The rule behind the calls is not given here.
# B1: Pdl1_binder_AF2_2 (protein)
# chain: SIEEMVEEMEKLLEEAAKIVPEIKELLEKAKEIAKKAIEIAKKKGNGEAVAKIFRDMAEMTLRAAKFDKKGAENAALLMIKRAEDIAE
# B2: Pdl1_binder_AF2_22 (protein)
# chain: YRIAIFFPSREKAEEWAAEARAAGRLVRYLTNLMVVEVDSEEEARAVAAEAEALGAATVFLD
# B3: Pdl1_binder_AF2_79 (protein)
# chain: KREEALRKAAEAAVKAMEMAKKASDEAKVEIMEHFSRAMRAIKEGDFEEAIRHLRKAAEVAEEKVGKEVGEFIREAAREVERIA
# B4: Pdl1_binder_AF2_85 (protein)
# chain: EARELVKEAVEKFEKAAEEALKDFEKAEKLAKEALEKLYEAAKLDPSLRPVYQEAALHLVKALAHDDDPEKASEELKKAAEVAKKELE
# B5: Pdl1_binder_AF2_52 (protein)
# chain: IKEKIEELEKKAEEEVEEAKKLDKEEANKKLNKLSTEIYIEAIQVNDEEFRKKAVEILTKIAKESKELGLEEAEKAASSFAEELKEKL
# B6: Pdl1_binder_AF2_43 (protein)
# chain: SAIEKTKEKIRQLFESAGVEVEDIEVEGDTITVHVKEDTEAARQAALLANVYAEDKVGLKVVLEA
# B7: Pdl1_binder_AF2_93 (protein)
# chain: REEKIEKVREAAEEAKKAGAIEDYEIEGDEVKFYRKDWKPESLLIVMKAAQVAALEGFKPTIVKS
# B8: Pdl1_binder_AF2_5 (protein)
# chain: EEDLEKLVELARKALEHIKRAAEYSKEDESKMAEELAKAVALASEISKIDVEVAKLVLKAVNAVMKGDRLEEGVKLAEEALKRAEEKK
# B9: Pdl1_binder_AF2_73 (protein)
# chain: DEARDEAITELMLVASRALKAGPALAEAVELLLEAIHLAVEGRLEEAAELAERAAELAREAGDEEVAEEAERAAELARRAAEEEE
# B10: Pdl1_binder_AF2_37 (protein)
# chain: SETTLKETAKLIEVMAKDRGEFVKIEAKGDKIVLYTKTEEGAKKINKEGSKLAKSVGVEFEAKVA
# B11: Pdl1_binder_AF2_7 (protein)
# chain: DKESAAKKAIQLLEIARERVVADPAAAKAFKEAAKLVEVMLKDAGADEEKAEKVEEKAEKAADAYAAGDKETADKYYEEAVELVKEAA
# B12: Pdl1_binder_AF2_45 (protein)
# chain: MIVHIETPTRDLQLFLKLYAEEKGFKVVEAGETSLVIESDLPREKVEKFIRIAEAMGAKVEVEE
# B13: Pdl1_binder_AF2_95 (protein)
# chain: LEEERREFEEVLERLLEVAEEDPEVRERAEEMVRRAREVAEREGVAAGAAEAAVGALRIASEASEEVRKRYLELASELQAIGQRVVRA
# B14: design_391_ca6baf5d-2451-47ba-bffc-fc886679966a_164_dldesign_0_cycle1_af2pred (protein)
# chain: AGKVGELAAETLKVAAEARRVAAELPEIREEVTARTSRLVAEAFRAALSGTDEDTAKRALEELKRLLEEARELLEEA
# B15: Pdl1_binder_AF2_8 (protein)
# chain: YKLVVEAPNEKIAEQIKEIAESIGAKAEIEGMKVVIEADDKQTIEFIKLYAEEKGAKVLEIT
# B16: Pdl1_binder_AF2_64 (protein)
# chain: EEEEKKEKANLLRVEAAQKLSLVAEALPEVREKALEAIRKIFDKETIEEGVELAREIAERVAAEGTEEQARLAREAVEKAEEALKLEK
# B17: Pdl1_binder_AF2_13 (protein)
# chain: MYVLVAKADENEARFLKLMAEKLGVKAEVEGDIVTFVSDDKEAIEIIRRFLEKEGRVISFEE
# B18: Pdl1_binder_AF2_65 (protein)
# chain: ETVRVDATTKETALALMEMGEKAGLKVVIGLTSKEDAEEVAEIAKKKGKFEVFHI
# B19: Pdl1_binder_AF2_18 (protein)
# chain: DEETRREIAEHLLRVAKKDQGLVDAEIEGDKVRVKAKTEEQYEKGKIAAEAAAAIVGGEAEAEIV
# B20: design_391_ca6baf5d-2451-47ba-bffc-fc886679966a_206_dldesign_0_cycle1_af2pred (protein)
# chain: DWQAVALQAAEAAAQAAKEDPENAALFNEAAHLLLLAVARPETALELTEKALKLAEKAAKTGSELAKKAYELTKEALELLKAA
# B21: Pdl1_binder_AF2_61 (protein)
# chain: MYVVVAKGTEQQAKLFALIARDRGHEAEVEGDTAVVKTDDLEEAEKLAELARELGMEAEVIE
# B22: Pdl1_binder_AF2_87 (protein)
# chain: ERREELEAIAKATESLAELLELGEKDPEVRKAALRAAQIVAERLAERAEELGAEEAAELLRKAAEDPENALRYVREAAEKLRAEAEAL
# B23: Pdl1_binder_AF2_66 (protein)
# chain: REQIYEQFLELAKAEAREFPGVVDVSREGDTLIVTTKTEEAAKEFEKRLQPIADSVGVKLETKVA
# B24: Pdl1_binder_AF2_6 (protein)
# chain: SDELRVEAVQVAQEASVAIARAERAVAEGDAEEIRRAAEELERAARRAEEQAERLEEAGDKGMAEFLRRVVERAREAAARARRAAEEL
# B25: Pdl1_binder_AF2_51 (protein)
# chain: MEVIYADTKEEATMKVMEALSRGVAREDILVYLKDAKDAEKLAKVWGVTAKLA
# B26: design_391_ca6baf5d-2451-47ba-bffc-fc886679966a_219_dldesign_0_cycle1_af2pred (protein)
# chain: AEAERRREEVIREAREAAERLREAGREASPELRALAEATAQTVLLLVEGGEANSPELGLRVAERALELARRTLEEVRAG
# B27: Pdl1_binder_AF2_30 (protein)
# chain: MSKRDELLTKALEYLQKATKLVYEHDPETAREIAHHFSKAVADPEKAEEELEKALELAEKAAAEMERGEELRELMEKAKEYVLEYVKL
# B28: Pdl1_binder_AF2_92 (protein)
# chain: PKVVVEADTEEEAEKMAKKFREMGAEAEIEGKTVVATSDSEELIKLIAVIARDRGLKAEVIP
# B29: Pdl1_binder_AF2_91 (protein)
# chain: DEKFKKIKKMAKVFSESTGKEIEVEKKGDEFIITAKDADEATYQAAKLLKARAEDLGVKARFKEA
# B30: design_391_ca6baf5d-2451-47ba-bffc-fc886679966a_158_dldesign_0_cycle1_af2pred (protein)
# chain: AEEKRKKAQELYEKAIAEAKELAKKGDIGALLKVTMDAAKEILELDPSLEPLAEALRKQGTALAQEAIAAAIAAAA
# B31: Pdl1_binder_AF2_86 (protein)
# chain: MRLTIGIAETEEEAEELARRFREEGVEDFVVVTDLEEAVAIAREAGVPTTILAPKGFDTKALLKAAMELNEAGIPTSVQHIP
# B32: Pdl1_binder_AF2_33 (protein)
# chain: MEEAKRVAEQMALMMRAAGEEASVEVEGDKITIYYKGDDESLWEVAESVAEKIEEKYGVEVEVVR
# B33: Pdl1_binder_AF2_76 (protein)
# chain: MYEVVIEGEKSVAEFIKLIAEQLGAEAEVEGDKAVIRTERREDAERLAEAAKRFGAEAEVRE
# B34: design_391_ca6baf5d-2451-47ba-bffc-fc886679966a_175_dldesign_0_cycle1_af2pred (protein)
# chain: DEKLKKAEELAKQAAKATLTPTGKAEFDKLANEAMKLVSQLFKEDPAKGQKAAKALSEAIDQAKANAALAAAAA
# B35: Pdl1_binder_AF2_49 (protein)
# chain: SKKVRFQAYQASAEVIAKEVGGYVVSTGPDKVVIAAPTEEAAEKARKALDELGKAFGFGYEVFVA
# B36: Pdl1_binder_AF2_12 (protein)
# chain: MHRTVTVKNEAEAIAAVIEAYHSGEKLTIVTDSEEIAKKAERLNKQLGGNATFEV
# B37: d4r5_design_ppi_497_dldesign_0_cycle0_af2pred (protein)
# chain: KKEEVRKITEEAIEKMRTVEPEEAVNAVQDAQFEMQGLAPTAETRRKVARLASEAARLVATGEKVEEGIEKLREAGEYLIESL
# B38: Pdl1_binder_AF2_35 (protein)
# chain: SLKEKAEKHIEEAEKLAKKVGELADKEKAEKAIELLKKGTPESIVEAIALLDQLAKEEKENKEEVRKLASEAIVAAMKAAALLDAAEE
# B39: Pdl1_binder_AF2_3 (protein)
# chain: MEKAEERKKWLLEKLKELGVEVKEISLDGHVVITGAKSEEALKGAESLVKMFGLFLGVEAKVEVV
# B40: Pdl1_binder_AF2_72 (protein)
# chain: DEMDKLKVEAMKYGSKAIKIASEKDEELAERAAEALSLAMTDPEKGAKELRKIAEELEEKGLPEAAEYLRKAADYFERYAKLLKE
# Target: control:Baker_PD-L1, Q9NZQ7
# Sequence (Q9NZQ7 whole entry): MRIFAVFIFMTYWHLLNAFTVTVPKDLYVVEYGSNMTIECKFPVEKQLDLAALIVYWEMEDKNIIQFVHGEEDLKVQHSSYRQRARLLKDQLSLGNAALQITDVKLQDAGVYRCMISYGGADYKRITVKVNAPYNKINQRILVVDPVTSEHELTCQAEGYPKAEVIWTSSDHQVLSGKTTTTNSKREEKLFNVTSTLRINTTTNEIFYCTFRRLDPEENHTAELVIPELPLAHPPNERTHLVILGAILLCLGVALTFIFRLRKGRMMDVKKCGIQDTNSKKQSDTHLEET
row,Binder,binding in a display sort
1,B1,not found
2,B2,not found
3,B3,not found
4,B4,not found
5,B5,not found
6,B6,not found
7,B7,not found
8,B8,binds (active)
9,B9,not found
10,B10,not found
11,B11,not found
12,B12,binds (active)
13,B13,not found
14,B15,binds (active)
15,B16,not found
16,B17,not found
17,B18,not found

row,Binder,binding in a display sort
1,B19,not found
2,B21,not found
3,B22,not found
4,B23,not found
5,B24,not found
6,B25,not found
7,B27,not found
8,B28,not found
9,B29,not found
10,B31,not found
11,B32,not found
12,B33,binds (active)
13,B35,not found
14,B36,not found
15,B38,not found
16,B39,not found
17,B40,not found

# Target: CD276, Q5ZPR3
# Sequence (Q5ZPR3 whole entry): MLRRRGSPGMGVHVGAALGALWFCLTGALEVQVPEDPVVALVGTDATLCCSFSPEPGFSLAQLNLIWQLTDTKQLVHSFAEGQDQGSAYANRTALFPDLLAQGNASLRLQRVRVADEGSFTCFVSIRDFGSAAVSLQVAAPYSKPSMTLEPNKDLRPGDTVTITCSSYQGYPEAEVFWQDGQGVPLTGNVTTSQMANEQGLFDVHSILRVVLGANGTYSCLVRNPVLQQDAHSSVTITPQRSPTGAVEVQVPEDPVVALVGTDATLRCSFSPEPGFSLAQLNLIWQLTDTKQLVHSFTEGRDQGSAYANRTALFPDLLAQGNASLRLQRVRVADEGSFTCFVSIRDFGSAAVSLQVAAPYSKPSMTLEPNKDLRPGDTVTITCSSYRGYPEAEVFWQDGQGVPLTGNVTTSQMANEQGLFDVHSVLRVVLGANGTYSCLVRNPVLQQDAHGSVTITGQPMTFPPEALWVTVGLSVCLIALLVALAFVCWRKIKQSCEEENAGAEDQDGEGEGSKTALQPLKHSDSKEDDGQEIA
row,Binder,binding in a display sort
1,B14,not found
2,B20,not found
3,B26,not found
4,B30,not found
5,B34,not found

# Target: VTCN1, Q7Z7D3
# Sequence (Q7Z7D3 whole entry): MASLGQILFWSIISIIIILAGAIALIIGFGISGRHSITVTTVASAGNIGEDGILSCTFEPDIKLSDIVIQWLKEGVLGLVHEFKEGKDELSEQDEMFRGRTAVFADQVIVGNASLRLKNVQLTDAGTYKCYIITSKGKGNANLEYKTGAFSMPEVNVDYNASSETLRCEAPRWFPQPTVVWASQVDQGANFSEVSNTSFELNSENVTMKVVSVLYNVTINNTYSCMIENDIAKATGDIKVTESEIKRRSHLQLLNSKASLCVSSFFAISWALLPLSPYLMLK
row,Binder,binding in a display sort
1,B37,not found
